# Tested on: Vero E6 infected with SARS-CoV-2
# Experiment: morphology score (similarity to uninfected cells); higher = more like uninfected cells
# Conditions: 24 h
row,SMILES,morphology score
1,CCOC(=O)C1=C(C)NC(C)=C(C(=O)OCC)C1c1ccccc1/C=C/C(=O)OC(C)(C)C [lacidipine] (10 µM),0.101
2,CC[C@H](C)[C@H](N)C1=N[C@H](C(=O)N[C@@H](CC(C)C)C(=O)N[C@H](CCC(=O)O)C(=O)N[C@H](C(=O)N[C@H]2CCCCNC(=O)[C@H](CC(N)=O)NC(=O)[C@@H](CC(=O)O)NC(=O)[C@H](Cc3cnc[nH]3)NC(=O)[C@@H](Cc3ccccc3)NC(=O)[C@H]([C@@H](C)CC)NC(=O)[C@@H](CCCN)NC2=O)[C@@H](C)CC)CS1 [bacitracin] (10 µM),-0.109
3,CC#C[C@@H](CC(=O)O)c1ccc(OCc2cccc(-c3ccc(C(F)(F)F)cc3)c2)cc1 (10 µM),0.0803
4,OCC(Br)(Br)Br [tribromoethanol] (10 µM),-0.0304
5,NS(=O)(=O)c1cc2c(cc1C(F)(F)F)NC(Cc1ccccc1)NS2(=O)=O (stereo unspecified) [bendroflumethiazide] (10 µM),0.136
6,CC(C)(C)c1nc(-c2cccc(NS(=O)(=O)c3c(F)cccc3F)c2F)c(-c2ccnc(N)n2)s1 [dabrafenib] (10 µM),0.245
7,Oc1ccnc2cc(Cl)ccc12 [chloroxoquinoline] (10 µM),0.159
8,CC[C@@H]1C(=O)N(C)c2cnc(Nc3ccc(C(=O)N[C@H]4CC[C@H](N5CCN(CC6CC6)CC5)CC4)cc3OC)nc2N1C(C)C [volasertib] (10 µM),-0.314
9,COc1cc2ncnc(Nc3ccc(Oc4ccccc4)cc3)c2cc1OC [SRC-kinase-inhibitor-I] (0.833333 µM),0.0162
10,CCn1nc(C)c2c1C(c1ccccc1)=NCC(=O)N2 [ripazepam] (10 µM),0.0297
11,Cc1cc(SCc2sc(-c3ccc(C(F)(F)F)c(F)c3)nc2C)ccc1OCC(=O)O (10 µM),0.143
12,COc1cccc(OC)c1C(=O)N[C@@H]1C(=O)N2[C@@H]1SC(C)(C)[C@@H]2C(=O)O [methicillin] (10 µM),-0.0574

# Tested on: Vero E6 infected with SARS-CoV-2
# Experiment: SARS-CoV-2 infection rate relative to infected DMSO; higher = more infection, active = 60 or less
# Conditions: 24 h
row,SMILES,SARS-CoV-2 infection rate
1,OC(CNCC(O)C1CCc2cc(F)ccc2O1)C1CCc2cc(F)ccc2O1 (stereo unspecified) [nebivolol] (10 µM),108% (inactive)
2,CCCc1c2oc(C(=O)O)cc(=O)c2cc2c(=O)cc(C(=O)O)n(CC)c12 [nedocromil] (10 µM),110% (inactive)
3,Cc1c2oc3c(C)ccc(C(=O)N[C@@H]4C(=O)N[C@@H](C(C)C)C(=O)N5CCC[C@H]5C(=O)N(C)CC(=O)N(C)[C@@H](C(C)C)C(=O)O[C@@H]4C)c3nc-2c(C(=O)N[C@@H]2C(=O)N[C@@H](C(C)C)C(=O)N3CCC[C@H]3C(=O)N(C)CC(=O)N(C)[C@@H](C(C)C)C(=O)O[C@@H]2C)c(N)c1=O [actinomycin-d] (0.833333 µM),93% (inactive)
4,NC(=O)c1ccc(F)c2c1C[C@@H](N(C1CCC1)C1CCC1)CO2 [robalzotan] (10 µM),100% (inactive)
5,COc1cc2c(cc1OC)C(=O)C(CC1CCN(Cc3ccccc3)CC1)C2 (stereo unspecified) [donepezil] (10 µM),100% (inactive)
6,COc1ccc(C(=O)Nc2sc3c(c2C(N)=O)CCCC3)cc1OC (10 µM),96.5% (inactive)
7,CCCS(=O)(=O)Nc1ccc(F)c(C(=O)c2c[nH]c3ncc(-c4ccc(Cl)cc4)cc23)c1F [vemurafenib] (10 µM),85.5% (inactive)
8,C[C@@H]([C@@H](O)c1ccc(O)cc1)N1CCC(O)(c2ccccc2)CC1 [traxoprodil] (10 µM),108% (inactive)
9,CCC(=O)O[C@@](Cc1ccccc1)(c1ccccc1)[C@@H](C)CN(C)C [levopropoxyphene] (10 µM),109% (inactive)
10,CCOC(=O)NNc1nncc2ccccc12 [todralazine] (10 µM),106% (inactive)
11,Cc1cncc(CN2CCC(=C3c4ccc(Cl)cc4CCc4cccnc43)CC2)c1 [rupatadine] (10 µM),108% (inactive)
12,CCCC(=O)Nc1cccc(NC(=O)c2ccccc2Br)c1 (10 µM),110% (inactive)
13,CC[C@]1(O)C[C@@H]2CN(CCc3c([nH]c4ccccc34)[C@@](C(=O)OC)(c3cc4c(cc3OC)N(C)[C@H]3[C@@](O)(C(N)=O)[C@H](O)[C@]5(CC)C=CCN6CC[C@]43[C@@H]65)C2)C1 [vindesine] (10 µM),103% (inactive)
14,CCCCCCCCCCCCCCCC[n+]1ccn(Cc2ccccc2)c1C (0.833333 µM),104% (inactive)

# Reference: the supplement of paper PMC13380429
